Only a sample is shown.
PLAP activator = human PLAP activation | P05187 | purified PLAP enzyme, luminescent substrate read-out; stronger effect = higher value | activation fold at 20 µM | 96,000 tested, 1.2% active; in the data active = activation fold above about 2
CYP2C19 activ = cytochrome P450 2C19 (human) activation | activation factor at 5 µM | AID 1025 | 96,000 tested, under 10 active | recombinant CYP2C19, luciferin-H EGE luminescence; stronger effect = higher value; 0 = fully inhibited enzyme, 1 = untreated enzyme | P33261;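 active = activation factor of at least 2 at 5 µM in the primary screen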;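 also: 0 = wells with 2.5 mM tranylcypromine and 1 = vehicle-only wells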
CYP2C9 act = increases human cytochrome P450 2C9 activity; 96,000 tested, 1.4% active; recombinant CYP2C9, luciferin-H conversion, luminescence; stronger effect = higher value; factor 1 = untreated enzyme, 0 = blocked; P11712; activation factor at 5 µM;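 active = activation factor of 2 or more for CYP2C9 at a 5 µM dose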;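 also: 0 = sulfaphenazole-blocked wells and 1 = vehicle-only wells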
CYP2C19 inhib = human CYP2C19 inhibition. P33261. 96,000 tested, 21% active. inhibition, % at 5 µM. AID 778. CYP2C19 Supersomes, luciferin-H EGE luminescence, 30 min;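 active = CYP2C19 inhibition above a set limit at 5 µM in the primary screen, cut at about 50% in these data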;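 also: plate controls were negative control wells for no effect and 2.5 mM tranylcypromine positive control for full effect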
CYP2C9 inh = inhibitors of human CYP2C9; inhibition, % at 5 µM; 96,000 tested, 20% active; CYP2C9 Supersomes, luciferin-H conversion, luminescence; P11712; AID 777;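 active = blocking of liver enzyme CYP2C9 beyond about 50% at 5 µM, limit read from the data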
* = called active by the depositor.

SMILES	PLAP activator	CYP2C19 activ	CYP2C9 act	CYP2C19 inhib	CYP2C9 inh
COc1ccc(C2C(C#N)=C(N)Oc3cc(C)n(Cc4ccncc4)c(=O)c32)cc1 (centres undefined)	1	0.4	0.3	62*	72*
CC(C)C12CN3CC(C(C)C)(CN(C1)C3c1ccc3c(c1)OCO3)C2=O (centres undefined)	0.9	0.1	0.2	92*	75*
COc1ccc(/C=C/C(=O)c2ccc(Cl)s2)cc1O	0.9	0.5	0.4	54*	59*
O=C(NCc1cccnc1)C1CCCN(Cc2cnn(-c3ccccc3)c2-n2cccc2)C1 (centres undefined)	1.4	0.8	0.6	22	45
Cc1ccc(CSc2nnc([C@@H]3CCCN3)o2)cc1	0.9	0.5	0.9	50*	8
CCCn1c(SCC(=O)N2CCc3ccccc32)nnc1-c1ccco1	1.4	0.5	0.8	49	19
O=[N+]([O-])c1cccc(-n2nnnc2CN2CCCCCC2)c1	1	0.1	0.6	94*	43
CCOC(=O)C1=C(C)NC2=C(C(=O)CCC2)C1c1ccc(N(C)C)cc1 (centres undefined)	1.1	0.7	0.7	31	29
COc1cc(CN2CCC(C(=O)NC3CCCC3)CC2)ccc1O	1.5	1.1	1.2	-8	-17
COc1ccc(-c2cc(-c3ccccc3)c(C#N)c(S(C)(=O)=O)n2)cc1	0.8	1.2	1	-18	4
CC1=CC(C)(C)N=C(Nc2ccc(C)cc2)S1	0.9	0.2	1	76*	2
CCN(CC)c1ccc(NC(=O)C(C)C)cc1	0.8	1	0.9	2	9
Cc1cccc(N2CCN(C(=O)c3ccc(N4CCCC4=O)cc3)CC2)c1C	1.6	0.5	0.3	52*	70*
O=C(C=C1CCN(c2ncc(C(F)(F)F)cc2Cl)CC1)NNC(=O)Nc1ccc(Cl)cc1	1	0.9	0.8	5	21
Cc1ccsc1C(=O)Nc1cc(C(C)(C)C)nn1-c1ccccc1	1	0.7	0.8	26	23
N#Cc1c(NC(=O)CSc2n[nH]c(N)n2)oc(-c2ccccc2)c1-c1ccccc1	1.5	0.8	0.5	18	51*
Cc1nnc(NC(=O)CSc2nnc(Cc3cccn3C)n2C)s1	1.1	0.9	1	12	1
O=C(CCCCCN1C(=O)c2ccccc2C1=O)NCc1ccccn1	1	1	1	-2	0
O=C(c1cccc(-n2cnnn2)c1)N1CCOCC1	0.9	1.1	1.2	-13	-16
Cc1cc(NC(=O)c2ccc(COc3ccc(Cl)c(C)c3)o2)no1	0.8	0.7	0.8	30	18
CN(CC(=O)O)S(=O)(=O)c1cc(Cl)ccc1Cl	0.8	0.9	1	6	-1
Cc1cc(C)n(-c2nc(NCCC(C)C)c3c4c(sc3n2)COC(C)(C)C4)n1	2.9*	0.9	0.7	9	30
Cc1cccc(C)c1-n1c(C)cc(/C=N\Nc2ccc([N+](=O)[O-])cn2)c1C	0.8	0.9	0.5	13	48
COc1ccc(NC(=O)NCc2cccn2C)c(OC)c1	0.9	0.4	1	62*	-3
O=C(CCN1C(=O)c2cccc3cccc(c23)C1=O)N1CCN(Cc2ccc3c(c2)OCO3)CC1	1	0.8	1.3	24	-35
SMILES	PLAP activator	CYP2C19 activ	CYP2C9 act	CYP2C19 inhib	CYP2C9 inh
O=C1C=C(NCc2ccc(Cl)cc2Cl)C2(CCCCC2)O1	1.1	0.5	0.9	49	13
CCC(Oc1ccccc1)C(=O)N1CC(C)CC(C)C1 (centres undefined)	1.3	0.5	0.9	51*	12
Cc1c(NC(=O)c2ccccc2N(C)S(=O)(=O)c2ccccc2)c(=O)n(-c2ccccc2)n1C	1.1	0.8	0.5	24	46
CC1(C)CC(=O)C2=C(C1)N(c1ccccc1)C(=O)CC2c1ccsc1 (centres undefined)	0.9	0.1	0.7	88*	26
COc1ccc(NC(=O)COC(=O)c2ccc(Br)o2)cc1OC	1	0.8	0.9	16	8
CCOC(=O)c1ccc(NC(=O)NC2CC3CCC(C2)N3Cc2nnnn2C(C)(C)C)cc1 (centres undefined)	1	1	0.8	-4	16
Cc1ccc(SCCNC(=S)Nc2cc(C)cc(C)c2)cc1	0.5	0.5	0.9	51*	8
COc1ccc(-n2c(C)nn(C)c2=O)cc1	0.9	1	1	3	-3

Screens: PubChem BioAssay, Sanford-Burnham Center for Chemical Genomics
